Data reported in PubChem BioAssay AID2013 (Sanford-Burnham Center for Chemical Genomics, 2009).
Out of some 290,000 compounds screened, about 370 (0.13%) were called active.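 How the source made its calls: active means spots per cell inhibited over 60%, with over 100 cells counted and total cytoplasm intensity under 500,000; inconclusive means wells with under 100 cells, flagged as likely toxic; inactive means the rest.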 What follows is part of a selection rich in actives, with near analogues and random picks from the rest. Results with a measured potency or affinity are listed apart.

Molecular target: G-protein coupled receptor 55 (Homo sapiens) (UniProt Q9Y2T6)
Test: inhibition of LPI-stimulated GPR55 beta-arrestin translocation – imaging, U2OS, beta-arrestin-GFP, LPI agonist, primary screen (AID 2013);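 further: U2OS cells stably carrying GPR55 and arrestin-GFP stimulated by 5 µM LPI near EC80; imaged beta-arrestin-GFP aggregate spots per cell after agonist stimulation; plate controls were LPI-stimulated DMSO wells for no effect and DMSO wells without LPI for full effect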
Settings: LPI antagonism, at 10 µM, hits give high values

Chain of G-protein coupled receptor 55 (Homo sapiens) (Q9Y2T6 whole entry, looked up): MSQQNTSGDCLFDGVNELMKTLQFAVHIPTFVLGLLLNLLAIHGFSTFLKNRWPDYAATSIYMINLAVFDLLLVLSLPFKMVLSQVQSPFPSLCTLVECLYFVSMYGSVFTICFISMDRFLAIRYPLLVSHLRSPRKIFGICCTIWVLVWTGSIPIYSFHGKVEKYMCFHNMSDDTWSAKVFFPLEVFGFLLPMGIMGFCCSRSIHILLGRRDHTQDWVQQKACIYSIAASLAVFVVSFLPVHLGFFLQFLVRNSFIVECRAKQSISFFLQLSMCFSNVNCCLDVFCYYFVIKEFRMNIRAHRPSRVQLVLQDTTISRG

inhibition, inactive:
COC(=O)CSc1nc(NCC(C)C)nc(N2CCOCC2)n1 -2.9%
Cc1ccc(C)c(NC(=O)c2ccccc2O)c1 10.8%
N=c1c2c(ncn1CCCO)Oc1cc(O)ccc1C2c1ccccc1 (centres undefined) 33.6%
CCOC(=O)N1CCC(=NNC(=O)Cn2ccc(C(F)(F)F)n2)CC1 -11.4%
CCOC(=O)c1c(C)n(C)c2cc(Br)c(OC)cc12 7.4%
CC(C)CC(=O)Nc1ccccc1Oc1ccccc1 -0.5%
O=C(NC12CC3CC(CC(C3)C1)C2)c1ccc(-c2cccc(Cl)c2)o1 2.9%
CN(Cc1ccc(Cl)cc1Cl)C(=O)CNC(=O)c1ccco1 8.3%
O=S(=O)(Nc1ccc(Cc2ccncc2)cc1)c1ccc(Cl)cc1 -2.3%
C1CCC(C23CC4CC(CC(C4)C2)C3)NC1 (centres undefined) -4.6%
Cc1nc2ccccc2nc1OCc1cccc([N+](=O)[O-])c1 6.2%
Cc1ccc(OCc2cn3cccnc3n2)cc1 12.3%
Cc1ccc(/C=C2\C(=O)NC(=O)N2C)o1 6.8%
CC(=O)N1CCOc2ccc(S(=O)(=O)N3CCC(C)CC3)cc21 7.2%
O=C(O)CNS(=O)(=O)c1ccc(F)cc1 0.5%
COc1ccc(CNS(=O)(=O)c2ccc3c(c2)CCN3C(=O)C2CC2)cc1 5.8%
CC1=CC(C)(C)N2C(=O)C3(NCCc4c3[nH]c3ccccc43)c3cc(C)cc1c32 (centres undefined) 6.1%
CCCCC1(CO)C(=O)N(c2ccccc2)N(c2ccccc2)C1=O -5.2%
C[C@H](NC(=O)c1[nH]cnc1C(=O)Nc1ccc(CNC(=O)OC(C)(C)C)cc1)C(=O)OCc1ccccc1 1.5%
COCCN=C1N[C@@H](c2cccc(C(F)(F)F)c2)C(C(=O)OC)=C(C)N1Cc1ccccc1 31.8%
CCC(C)c1ccc(S(=O)(=O)N2CCN(S(=O)(=O)c3ccc(NC(C)=O)cc3)CC2)cc1 (centres undefined) 6.4%
CCOc1ccccc1NC(=O)NCCc1c[nH]c2ccccc12 5.7%
COC(=O)[C@H](Cc1ccccc1)NC(=O)N1CCCCC1C (some centres undefined) 11.9%
CCOC(=O)c1c(C)[nH]c(C)c1S(=O)(=O)NCCN1CCN(c2cc(Cl)ccc2C)CC1 11.1%
Cc1nn2c(N3CCOCC3)cc(C(C)(C)C)nc2c1-c1ccc(Cl)cc1 -7.5%
O=C(c1ccc(Oc2ccc([N+](=O)[O-])cc2Cl)cc1)N1CCCC1 -12.4%
COc1ccc2c(C)cc(SCn3nnc4ccccc4c3=O)nc2c1 -3.7%
CN(C)/C=N/c1[nH]ncc1C#N -2%
O=C(/C=C/c1cccc(Br)c1)NCC1CCCCC1 -3.3%
Cc1[nH]n(C(N)=S)c(=O)c1N=Nc1ccccc1C(F)(F)F 7.7%
Cc1ccc(-c2cc(C(=O)Nc3ccc(S(=O)(=O)Nc4cc(C)on4)cc3)c3ccccc3n2)c(C)c1 32.5%
Cc1ccc(C)c(NC(=O)NNC(=O)CCc2ccccc2)c1 11%
O=[N+]([O-])CC(=Nc1ccc(F)cc1)N/N=C\c1oc(O)c2ccccc12 15.6%
Cc1cccc(NC(=O)C2C3C=CC4(O3)C2C(=O)N(CCCN2CCCC2)C4C(=O)NC2CCCC(C)C2C)c1 (centres undefined) -6.5%
O=C(Nc1ccc(-n2cnnn2)cc1)C(c1ccccc1)c1ccccc1 6.3%
CC12CCC(C/C1=N\N=C1\NC(=O)/C(=C\c3ccc(Cl)cc3)S1)C2(C)C (centres undefined) 41.5%
O=C(CCCn1c(=S)[nH]c2cc3c(cc2c1=O)OCO3)N1CCN(c2ccccn2)CC1 10.5%
O=C(O)C1C(C(=O)O)C1(c1ccccc1)c1ccccc1 (centres undefined) -6.8%
Cc1cccc(N(C)C(=O)c2cc(S(=O)(=O)N3CCc4ccccc43)cn2C)c1 8.9%
COc1ccc(C(CCN)c2ccc3c(c2)OCO3)cc1 (centres undefined) 12.6%
CC1=NN(c2cccc(C(=O)O)c2)C(=O)/C1=C\C=C\c1ccco1 10.3%
N=c1c(C(=O)NCc2ccco2)cc2c(=O)n3ccccc3nc2n1C1CCCC1 7.5%
COc1cc(S(=O)(=O)N2CCC(C(N)=O)CC2)c(C)cc1C -8.6%
CC(C)CC(=O)NNC(=O)c1ccc(Cl)cc1 4.3%
Cc1ccc(N2C(=O)C3CCCN3C2=S)cc1C (centres undefined) 3.3%
C=CCN1C=CC(=C/C=C(/C#N)C(=O)OCC)C=C1 4.5%
CCSc1n[nH]c2nc3c(c(=O)n12)C1(CCCC1)Cc1ccccc1-3 10.3%
O=C(Oc1ccc(N2C(=O)C3C4CCC(C4)C3C2=O)cc1)c1ccco1 (centres undefined) 15.6%
O=C1CSC(c2cccc(Cl)c2Cl)N1c1ccccn1 (centres undefined) 13%
O=C(/C=C/c1ccco1)Nc1ccccc1N1CCOCC1 10.8%
CC(c1nnc(SCC(=O)N2CC(=O)Nc3ccccc32)n1Cc1ccccc1)N(C)C (centres undefined) -4.8%
Cc1ccccc1Cn1c(=N)n(CC(=O)c2ccc([N+](=O)[O-])cc2)c2ccccc21 11%
CC(C)=NNc1nc2c(c(=O)[nH]c(=O)n2C)n1CCc1ccccc1 -4.6%
COc1ccc(C(=O)Nc2ccc(/C(C)=N/NC(=O)c3ccncc3)cc2)cc1 10.6%
CSc1nnc(-c2sccc2OCc2ccc(C)cc2)n1C 28.1%
COc1cc(OC)c(-c2sc(Nc3ccccc3)n[n+]2-c2ccc(F)cc2)cc1OC -3%
Cc1ccc(OCCCn2ccnc2)c([N+](=O)[O-])c1 11.8%
Cc1cc(O)c(C(C)C)cc1C1(c2cc(C(C)C)c(O)cc2C)OC(=O)c2ccccc21 6.1%
Nc1c(S(=O)(=O)O)cc(NC(=O)c2ccccc2)c2c1C(=O)c1ccccc1C2=O 0.8%
CC(=O)Nc1ccc(C2(c3ccc(NC(C)=O)cc3)C(=O)Nc3ccccc32)cc1 10.2%
COc1ccc(-n2ncc(C(=O)NC3CC3)c2C2CCN(C(=O)OC(C)(C)C)CC2)cc1 12.4%
c1ccc(-c2noc(CSc3nnc(Cc4cccs4)n3-c3ccccc3)n2)cc1 0.4%
O=C1/C(=C/c2ccc([N+](=O)[O-])cc2)C=C(c2ccccc2)N1c1ccccc1 25.9%
O=C(Nc1ccccc1N1CCOCC1)c1cccnc1Cl 3.4%
CC(=O)O[C@@H]1[C@H]2[C@@H](C[C@@H](C)[C@@H]3C=CC(=O)[C@@]13C)OC(=O)[C@@H]2C -2%
CC(=O)O[C@@H]1[C@H]2[C@@H](C[C@@H](C)[C@@H]3CCC(=O)[C@@]13C)OC(=O)[C@@H]2C 6.6%
COC(=O)CCC(=O)OC1(C)C(=O)C=C2C=C(C3CC3)N(C3CC3)C=C2C1=O (centres undefined) 5.7%
C[C@@H]1C[C@@H]2OC(=O)[C@]3(C)[C@H]2[C@@H](OC3(C)O)[C@]2(C)C(=O)C=C[C@H]12 (some centres undefined) 6.3%
CC(=O)Nc1ccc(NC(=O)c2ccc(C)c(S(=O)(=O)Nc3cccc(C)c3)c2)cc1 -3.1%
Cc1ccc(C(=O)N/C(=C/c2ccco2)C(=O)N2CCCCC2)cc1 -6.4%
COc1ccccc1OC(=O)Nc1ccc(Cl)cc1 0.1%
COc1cc(NC(=O)CN2CCCCC2)c(C)cc1[N+](=O)[O-] 10.9%
CCOc1ccc(CN2CCNC(=O)C2CC(=O)NCc2csc(C)n2)cc1 (centres undefined) -5.2%
CCOC(=O)C1=C(C)NC(=O)NC1c1ccccc1Cl (centres undefined) 14%
CC(C(=O)NCc1cccs1)N1C(=O)c2ccccc2C1=O (centres undefined) 17.5%
COc1cccc(-n2c(=O)c3sccc3n(CC(=O)NC3CCCCC3)c2=O)c1 -10.7%
O=C(NC1CCCCC1)Sc1ccc(Cl)cc1 -6%
CCn1cc(CN2CCC(C(=O)Nc3ccc(Oc4ccccc4)nc3)CC2)cn1 17%
CC(=O)N(c1ccccc1)C1CC(C)N(C(=O)c2ccccc2)c2ccccc21 (centres undefined) 13.6%
Cc1ccccc1CN(C)CC(=O)Nc1ccccc1Oc1ccccc1 52.5%
CC(=O)N(c1ccccc1)C1CCCC1 3.9%
COc1ccc(/C=C/C(=O)NCc2ccccn2)cc1OC -3%
O=C1c2ccccc2C(=O)N1Cc1cc(-c2ccccc2)no1 -7.7%
Cc1ccnc(NC2(C(F)(F)F)N=C(c3ccccc3)NC2=O)c1 (centres undefined) -6%
COc1ccc(NC(=O)CCNS(=O)(=O)c2ccc(C)c(C)c2)cc1OC 0.7%
CCCN1C(=O)/C(=C/c2c(N3CCNC(=O)C3CC(=O)OC)nc3c(C)cccn3c2=O)SC1=S (centres undefined) 46.4%
COC(=O)c1sc(NC(=O)c2c(F)cccc2F)c(C#N)c1C -4.7%
Cc1ccc(NC(=O)c2ccccc2OCC(=O)c2ccccc2)cc1 -5.2%
CCc1ccc(CCC(=O)Nc2nccs2)o1 2.3%
